Glioma ERSR ind – ER stress response induction in glioma; AID 602332; hit rate 0.02% among 420,000; U87-MG GRP78 promoter luciferase reporter, 16 h; Potency, µM, without a hit: at the top dose activation, most hits filed as activators; further: potency means the concentration at half of the fitted maximal effect; series mostly up to about 76 µM; % of control where 0% means no effect; nearly all actives have a fitted effect of over 35% in size
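Stably transfected U87-MG glioma cells carrying a GRP78-based luciferase sensor; 16 h compound incubation. Luminescence end-point read 10 min after Bright-Glo addition at room temperature.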
Nrf2 activator – activates Nrf2 signaling. AREc32 ARE-luciferase reporter (MCF7-derived line), luminescence, 24 h. Potency, µM (series often up to 46.1 µM), for inactives: at the highest dose activation, hits mostly activators. hit rate 0.31% among 410,000. AID 624171; further: potency means the concentration at half of the fitted maximal effect; % of control where 0% means no effect; nearly all actives have a fitted effect of over 65% in size
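Each well held 1000 AREc32 cells, which were incubated with compound for 24 hr at 37 deg C after overnight attachment, and ARE reporter activity was quantified by firefly luciferase luminescence.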
D3 antag – blocks the human D3 dopamine receptor. hit rate 2.5% among 360,000. max response, negative = inhibition, %. D3R cells, DiscoveRx beta-arrestin luminescence, antagonist mode; stronger effect = lower value. AID 652054. P35462; in the data active means max response below about -50%; inconclusive means no clear call, values can overlap the other calls; further: on the % scale 0 is the no-effect control and ±100 the full control effect
Target sequence (P35462 whole entry, looked up): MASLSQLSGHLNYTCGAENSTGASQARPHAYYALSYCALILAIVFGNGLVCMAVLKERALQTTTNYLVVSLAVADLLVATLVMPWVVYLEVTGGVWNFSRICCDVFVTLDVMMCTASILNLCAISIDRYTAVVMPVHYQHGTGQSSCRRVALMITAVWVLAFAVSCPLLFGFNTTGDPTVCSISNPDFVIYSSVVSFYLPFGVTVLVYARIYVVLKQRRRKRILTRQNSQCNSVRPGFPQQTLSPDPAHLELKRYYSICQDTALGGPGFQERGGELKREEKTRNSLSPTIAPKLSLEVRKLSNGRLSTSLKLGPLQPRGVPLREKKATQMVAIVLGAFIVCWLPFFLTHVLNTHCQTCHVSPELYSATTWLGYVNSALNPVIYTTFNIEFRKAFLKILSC
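Cells plated overnight at 1500 cells/well, then exposed to library compounds with dopamine controls for 90 minutes at 37 degrees C. DiscoveRx reagent added for 30–60 minutes at room temperature; luminescence read, quantitative HTS format.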
D3 ag – activates the human D3 dopamine receptor; D3R DiscoveRx beta-arrestin cells, luminescence, 90 min; hit rate 0.58% among 410,000; P35462; max activation, %; in the data active means max activation above about 30%; further: 0% is about no effect
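Agonist mode: compounds and dopamine controls were applied to plated cells for 90 min at 37 degrees C after an overnight attachment at 1500 cells/well. Luminescent read-out followed 30 - 60 minutes at room temperature with DiscoveRx detection reagent.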
Active calls of the source: *; ? = inconclusive; nt = no result shown; ! = not active in a repeat. Rows were chosen to be rich in hits. Some 3% of all compounds tested hit in one or more screens of this group. Unless noted, the call rests on the fitted dose curve; in most records, active means well fitted curve in the direction sought with a large enough effect; inconclusive means small, poorly fitted or top-dose-only effect, or another doubt; inactive means no such curve, though single readings can be large; an effect the other way counts as inactive or inconclusive.

SMILES | Glioma ERSR ind | Nrf2 activator | D3 antag | D3 ag
O=C1NC[C@H](Cc2ccccc2)N(CC2CCN(CCc3ccc(-c4ccccc4)cc3)CC2)C1=O | -2.3% | 9.2% | -78.1* | -46.2
O=C1C(=O)c2ccccc2C(O)=C1c1ccccc1F | -5.8% | -0.4% | -72.5* | -41.0
COc1ccc(-c2nc3cnc(Oc4cccc(Cl)c4)nc3n(C3CC3)c2=O)cc1 | -4.9% | nt | nt | nt
Cc1c(-c2nc(-c3ccc4c(c3)OCO4)no2)nnn1-c1ccc(C(C)C)cc1 | -0.2% | 1.8% | nt | -5.0
O=C(Oc1c(CN2CCOCC2)cc(Cl)c2cccnc12)c1ccccc1F | -3.5% | 2.8% | -84.6* | -21.2
c1ccc(C2Nc3cccc4cccc(c34)N2)cc1 | -3.6% | 14.4% | 6.5 | 1.9
CCC(Sc1nc(C)cc(C)n1)C(=O)O (centres undefined) | -2.0% | -0.1% | 10.4 | 7.0
O=C(NCCN1CCC(n2c(=O)[nH]c3ccccc32)CC1)c1ccc(Cl)cc1 | nt | 5.0% | -50.7* | -15.3
O=C(CCCN1CCC(n2c(=S)[nH]c3ccccc32)CC1)c1ccc(F)cc1 | nt | nt | nt | -24.8
COCCn1c(C)cc(C(=O)COC(=O)c2ccc([N+](=O)[O-])o2)c1C | 1.6% | ? | -9.3 | 1.3
S=C(N/N=C/c1cccc2ccccc12)Nc1cccc(Cl)c1 | 4.8% | 2.6% | -53.8* | -11.9
N#Cc1c(-c2ccco2)cc(-c2ccc(F)cc2)nc1N | -7.2% | 1µM* | -4.8 | 3.2
N#C/C(=C/c1ccc(N2CCCCCC2)o1)c1cccc(F)c1 | ? | 12.6µM* | -60.7* | -22.1
COC(=O)Nc1cc([N+](=O)[O-])ccc1OC | -0.9% | 0.1% | 8.8 | 4.4
Brc1ccsc1-c1csc(-c2ccncc2)n1 | 2.7% | 12.6µM* | -4.7 | -1.4
CCCN1CCC(NC(=O)Nc2ccc(F)cc2F)CC1 | -0.9% | 0.1% | -53.2* | -4.4
COc1ccc(Cn2c(O)c(C=Nc3ccc(O)cc3)c3ccccc3c2=O)cc1 | -3.1% | -0.2% | -77.6* | -21.6
COC1CCCN(C(=O)c2ccc(OC3CCN(CCc4ccccc4)CC3)cc2)C1 (centres undefined) | -0.6% | 0.6% | -54.8* | -10.3
O=C(CCN1CCN(c2ccccn2)CC1)Nc1ccc(F)cc1 | 2.2% | 3.6% | ? | 8.7
Cc1cnc(-n2ncc(C(=O)N(C)CC3COCCO3)c2C2CC2)nc1-c1cccs1 (centres undefined) | 0.3% | nt | nt | nt
FC(F)(F)c1cccc(Oc2nc(-c3ccccc3)nnc2C(F)(F)F)c1 | 0.2% | -0.8% | 18.4 | 5.3
O=C(CN1CCN(c2cccc(Cl)c2)CC1)Nc1ccc([N+](=O)[O-])cc1C(=O)Nc1ccccc1F | -4.4% | 0.3% | 68.9 | 19.3
CCOC(=O)c1cccc(NC(=O)NCCc2c(C)nn(C)c2C)c1 | 0.0% | -0.2% | nt | 2.0
OC(c1cccc(CN2CCCCC2)c1)c1ncc(-c2cccc3ccccc23)[nH]1 (centres undefined) | -4.5% | 6.9% | -53.8* | -18.1
CC(C)C[C@H]1CNC(=S)N1CC1CCN(CCCC2CCCCC2)CC1 | -1.1% | 3.1% | -100.7* | -45.8
SMILES | Glioma ERSR ind | Nrf2 activator | D3 antag | D3 ag
CC(CN1CCOCC1)OC(=O)c1ccccc1Cl (centres undefined) | -1.6% | 0.3% | 6.7 | 1.7
COc1ccc([C@H]2C[C@H](O)[C@@H](n3cc(-c4ccc(F)cc4)nn3)CN2C(=O)c2cccs2)cc1 | -4.2% | -0.3% | 5.1 | 71.0*
COc1cc(C2C(C(C)=O)=C(O)C(=O)N2CCc2c[nH]c3ccccc23)ccc1O (centres undefined) | -1.7% | -0.2% | -55.5* | -0.4
Cn1c(SCCOc2ccccc2)nnc1-c1ccc(NC(=O)CCc2ccccc2)cc1 | -2.4% | nt | nt | nt
Oc1c(CN2CCCCC2)cc(Br)c2cccnc12 | ? | 21.8% | -74.4* | -28.8
O=C(O)[C@@H]1C[C@H](CP(=O)(O)O)CCN1 | nt | nt | nt | 6.9
CC(CN1CCc2nnc(CNC(=O)c3cccc(F)c3)n2CC1)c1ccccc1 (centres undefined) | -4.9% | nt | nt | nt
O=C(COC(=O)c1ccccc1OCc1cccc(Br)c1)Nc1ccc(Br)cc1 | -4.3% | nt | nt | nt
Cc1ccc(CN2CCOc3ccc(C(C)(O)COc4ccccc4)cc3C2)o1 (centres undefined) | -2.7% | nt | nt | nt
O=C(Nn1c(O)c(C=C2N=c3ccccc3=N2)sc1=S)c1ccc(Cl)cc1 | -3.1% | 0.3% | -18.9 | 11.0
O=C(O)/C=C/C(=O)c1ccc2c(c1)CCc1ccccc1-2 | -13.1% | ? | -139.4* | -80.5
CN(C)C(=O)Nc1ccc(Oc2ccc(Cl)cc2)cc1 | -2.8% | nt | nt | nt
Cn1cc(CN2CCCC(CO)(Cc3cccc(Cl)c3)C2)cn1 (centres undefined) | -3.9% | -0.1% | -24.4 | -9.4
O=[N+]([O-])c1cc(S(=O)(=O)Nc2ccccc2)ccc1-n1nnc2ccccc21 | -3.1% | 2.7% | -61.5* | -24.3
CC(C)C[C@@]12C(=O)N(c3cccc(Br)c3)C(=O)N1[C@H](c1ccc(F)cc1)[C@@H]1C(=O)N(C3CCCCC3)C(=O)[C@@H]12 | -3.8% | 0.6% | 49.6 | 51.4*
COc1ccc(NC(=O)c2cc(S(=O)(=O)N3CCOCC3)ccc2C)cc1S(=O)(=O)N1CCOCC1 | -3.9% | -0.7% | -19.3 | -3.3
COc1ccc2ccccc2c1CN1CCN(Cc2ccccc2)CC1 | -3.1% | -0.1% | -71.3* | -30.3
Cc1ccc(CN2CCOCCS2(=O)=O)cc1 | -0.9% | nt | nt | nt
COC(=O)c1cc(COc2ccc3oc(C)c(C(=O)OC)c3c2)c(C)o1 | -2.5% | 4.0% | 52.4 | 76.0*
COc1ccc(C)c2sc(NC(=O)c3ccc(S(=O)(=O)N(C)C)cc3)nc12 | 2.4% | -1.0% | nt | 5.9
CCCSS/C(CCO)=C(/C)N(C=O)Cc1cnc(C)nc1N | -10.6% | nt | nt | nt
COc1ccc(C(CNS(=O)(=O)c2ccc(NC(C)=O)c(OC)c2)N2CCCCC2)cc1 (centres undefined) | -1.4% | 0.2% | 8.9 | -7.8
O=C(COC(=O)/C=C/c1ccccc1[N+](=O)[O-])NCc1ccco1 | 0.5% | 14.1µM* | -17.8 | -8.5
CCOc1ccccc1NC(=O)C1COc2ccccc2O1 (centres undefined) | 6.3% | 6.31µM* | 0.0 | -0.1
Cc1nc2cc(NC(=O)[C@@H]3C[C@@H](Sc4ccccn4)CN3Cc3ccc4c(c3)OCCO4)ccc2s1 | -0.6% | nt | nt | nt
CCc1cccc(CC)c1NC(=O)CCS(=O)(=O)c1ccc(Br)s1 | -4.0% | 2.9% | nt | 0.3
O=C(CN1C2CCCC1CC(NC(=O)C1CCCCC1)C2)NCc1ccc(F)cc1 (centres undefined) | -1.7% | 1.6% | 1.6 | -1.8
Cc1cccc(NC(=O)C2CCN(S(=O)(=O)c3ccc4c(c3)OCCO4)CC2)n1 | -3.0% | 3.7% | -53.6* | -4.8
Cn1nc(-c2ccc(C(=O)Nc3ccc(OC(F)(F)F)cc3)cc2)c2ccccc2c1=O | -2.9% | 0.6% | nt | 7.2
COc1nc2ccccc2nc1N1CCN(Cc2ccc3c(c2)OCO3)CC1 | -6.2% | -0.3% | -114.3* | 4.5
